# In PubChem BioAssay (NCATS):
# Results filed as inconclusive are left out. A number with no mark means an inactive call. Calls of active or inactive are those of the source. The call rests on the fitted dose curve; in most records, active means well fitted cell-killing curve with a large enough effect; inconclusive means small, poorly fitted or top-dose-only effect, or effect the other way; inactive means no such curve, though single readings can be large or run the other way.
# Test: Quantitative High-Throughput drug screen in 47 multiple myeloma cell lines against the NCATS MIPE library collection: SKMM1_PLB cell viability assay (AID 1919863); further: nearly all actives have a fitted effect of over 35% in size; on viability: series mostly up to about 46 µM
# Conditions: SKMM1 myeloma viability, CellTiter-Glo ATP, 48 h; viability: stronger effect = lower value
# Text: PI: Beverly A. Mock Ph.D.
# Laboratory of Cancer Biology and Genetics,
# Center for Cancer Research, National Cancer Institute,
# National Institute of Health, Bethesda, Maryland
# Drug resistance and disease progression are common in multiple myeloma (MM) patients, underscoring the need for new therapeutic combinations. […] We hypothesized that effective combinations would reduce MYC expression and enhance p16 activity. […] These preclinical data identify potentially useful drug combinations for evaluation in drug-resistant MM and reveal potential mechanisms of combined drug sensitivity.
# Described herein is the primary MIPE qHTS used to cherrypick compounds. Validated compounds were then further tested for potential synergistic activiy.
# [1] Peat TJ, Gaikwad SM, Dubois W, Gyabaah-Kessie N, Zhang S, Gorjifard S, Phyo Z, Andres M, Hughitt VK, Simpson RM, Miller MA, Girvin AT, Taylor A, Williams D, D'Antonio N, Zhang Y, Rajagopalan A, Flietner E, Wilson K, Zhang X, Shinn P, Klumpp-Thomas C, McKnight C, Itkin Z, Chen L, Kazandijian D, Zhang J, Michalowski AM, Simmons JK, Keats J, Thomas CJ, Mock BA. Drug combinations identified by high-throughput screening promote cell cycle transition and upregulate Smad pathways in myeloma. Cancer Lett. 2023 Aug 1;568:216284. doi: 10.1016/j.canlet.2023.216284. Epub 2023 Jun 24. PMID: 37356470; PMCID: PMC10408729.
# SEQUENCE No. (e.g., 1, 2, 3, etc.); […] (e.g., Cells, Incubation, Reagent, etc.); VALUE and DESCRIPTION.
# 1; Cells; 5 uL; white, solid bottom 1536-well Greiner assay plate.
# 2; Compounds; 23 nL; Kalypsis pin tool (Wako USA) equipped with a 1536-well pin head to transfer to the assay plates.
# 3; Incubation; 48 hours; 37C incubation.
# 4; Reagent;5uL; CellTiter Glo (Promega).
# 5; Detector; 425V; Luminescence; Viewlux PerkinElmer.
# NOTES (numbers refer to Sequence numbers above)
# 1. The cell-based screening methods employed in this study were like those previously published. Briefly, the corresponding myeloma cell lines were screened in 1,536-well plates with 500 cells, 5-uL per well for inhibition of cell viability (assessed by measuring ATP levels with CellTiterGlo).
# 2. NCATS MIPE 4.0 library of approved and investigational drugs were added using the Kalypsis pin tool. Wells treated with DMSO only for 100% viability and media only for 0% viability were used as controls.
# 3. The assay plates were covered and incubated for 48 hours in a 37C, 5% CO2 incubator with controlled humidity.
# 4. After 48 hours, CellTilter-GloTM luminescent substrate mix (Promega) reagent was added to the assay plate and plates we incubated for 5 min at room temperature.
# 5. Signal was measured as median relative luminescence units on a ViewLux (PerkinElmer) multiplate reader.
# [1] Heske CM, Davis MI, Baumgart JT, Wilson K, Gormally MV, Chen L, Zhang X, Ceribelli M, Duveau DY, Guha R, Ferrer M, Arnaldez FI, Ji J, Tran HL, Zhang Y, Mendoza A, Helman LJ, Thomas CJ. Matrix Screen Identifies Synergistic Combination of PARP Inhibitors and Nicotinamide Phosphoribosyltransferase (NAMPT) Inhibitors in Ewing Sarcoma. Clin Cancer Res. 2017 Dec 1;23(23):7301-7311. doi: 10.1158/1078-0432.CCR-17-1121. Epub 2017 Sep 12. PMID: 28899971; PMCID: PMC6636827.
# Potency means the concentration at half of the fitted maximal effect.
Structure (SMILES),viability,Potency
O=C(NCCCCN1CCOCC1)c1cc2ccccc2o1,115%,–
Oc1cc(O)cc(C=Cc2ccc(O)c(O)c2)c1,–,23.5 µM (active)
CCc1cccc(CC)c1NC(=O)N1Cc2[nH]nc(NC(=O)c3ccc(N4CCN(C)CC4)cc3)c2C1,–,2.64 µM (active)
O=C(Nc1ccccc1)Nc1ccc(-c2ccc(C(=O)[C@H]3CCC[C@H]3C(=O)O)cc2)cc1,114%,–
O=C(O)C1=NC(C(=O)O)CC(C=CN2c3cc(O)c(OC4OC(CO)C(O)C(O)C4O)cc3CC2C(=O)O)=C1 (stereo not given),117%,–
OC1CCC(Nc2ncc3nc(Nc4c(F)cc(F)cc4F)n([C@@H]4CCOC4)c3n2)CC1 (stereo not given in full),–,18.7 µM (active)
CN(C)CCOc1ccc(-c2nc(-c3ccc4c(c3)CCC4=NO)c(-c3ccncc3)[nH]2)cc1,–,20.9 µM (active)
CC(C)n1c(C=C[C@H](O)C[C@H](O)CC(=O)O)c(-c2ccc(F)cc2)c2ccccc21,–,16.6 µM (active)
CC(C)c1c(C(=O)Nc2ccccc2)c(-c2ccccc2)c(-c2ccc(F)cc2)n1CC[C@H](O)C[C@@H](O)CC(=O)O,–,18.7 µM (active)
CC1=C(C(=O)Nc2cc3cn[nH]c3cc2F)C(c2ccc(C(F)(F)F)cc2)CC(=O)N1 (stereo not given),160%,–
CN(C)CCOc1cc(-c2cn[nH]c2)ccc1NC(=O)C1COc2ccccc2O1 (stereo not given),131%,–
CCN(CC)CCCCNc1nc2cc(Cl)c(Cl)cc2nc1-c1ccc(-c2cccs2)s1,–,16.6 µM (active)
O=c1[nH]c(=O)n([C@H]2C[C@@H](O)[C@@H](CO)O2)cc1I,119%,–
Nc1ccn([C@@H]2O[C@H](CO)[C@@H](O)[C@H]2O)c(=O)n1,113%,–
CCN(CCO)CCCOc1ccc2c(Nc3cc(CC(=O)Nc4cccc(F)c4)[nH]n3)ncnc2c1,116%,–
COc1ccc(-c2oc3c(CC=C(C)C)c(O)cc(O)c3c(=O)c2O)cc1,–,20.9 µM (active)
CSc1cccc(Nc2ncc3cc(-c4c(Cl)cccc4Cl)c(=O)n(C)c3n2)c1,–,1.87 µM (active)
O=C(O)CCC=CCC[C@@H]1[C@H](N2CCCCC2)[C@@H](O)C[C@@H]1OCc1ccc(-c2ccccc2)cc1,114%,–
O=C(c1ccc(C(=O)N2CCC(N3CCCC3)CC2)c(Nc2ccccc2)c1)N1CCC(N2CCCC2)CC1,–,6.62 µM (active)
Fc1ccc(C(c2ccc(F)cc2)N2CCN(CC=Cc3ccccc3)CC2)cc1,107%,–

Structure (SMILES),viability,Potency
O=C(O)Cc1cccc(OCCCN(Cc2cccc(C(F)(F)F)c2Cl)CC(c2ccccc2)c2ccccc2)c1,–,11.8 µM (active)
C[C@@H]1[C@H](C)CC[C@]2(C(=O)O)CC[C@]3(C)C(=CC[C@@H]4[C@@]5(C)CC[C@H](O)C(C)(C)[C@H]5CC[C@]43C)[C@@H]12,–,24.1 µM (active)
CS(=O)(=O)c1ccc(C2=C(c3ccccc3)C(=O)OC2)cc1,152%,–
O=S(=O)(O)c1ccc2cc(N=Nc3cc(S(=O)(=O)O)c4cccnc4c3O)ccc2c1,–,18.7 µM (active)
CC(C)c1onc(-c2c(Cl)cccc2Cl)c1COc1ccc(C=Cc2cccc(C(=O)O)c2)c(Cl)c1,113%,–
CC1=C(CC(=O)O)c2cc(F)ccc2C1=Cc1ccc(S(C)=O)cc1 (stereo not given),92.7%,–
CC(C)C[C@@H](N)[C@H](O)C(=O)N[C@H](C(=O)N[C@H](C(=O)N[C@@H](CC(=O)O)C(=O)O)C(C)C)C(C)C,122%,–
CC[C@H](C)C(=O)O[C@H]1C[C@H](O)C=C2C=C[C@H](C)[C@H](CC[C@@H](O)C[C@@H](O)CC(=O)O)[C@H]21,102%,–
C[C@H](CCC(=O)O)[C@H]1CC[C@H]2[C@H]3[C@@H](CC[C@]12C)[C@@]1(C)CC[C@@H](O)C[C@H]1C[C@@H]3O,120%,–
N#Cc1ccc(Oc2ccc3c(c2)COB3O)cc1,113%,–
COc1ccnc(CS(=O)c2nc3ccc(OC(F)F)cc3[nH]2)c1OC (stereo not given),150%,–
CCC(=C(CC)c1ccc(O)cc1)c1ccc(O)cc1,–,14.8 µM (active)
O=C(CO)N1CCC(c2[nH]nc(-c3ccc(Cl)cc3)c2-c2ccncn2)CC1,–,0.59 µM (active)
Cc1cc(OCCCS(C)(=O)=O)cc(C)c1-c1cccc(COc2ccc3c(c2)OC[C@H]3CC(=O)O)c1,–,14.8 µM (active)
C[C@@H](O[C@H]1OCCN(Cc2n[nH]c(=O)[nH]2)[C@@H]1c1ccc(F)cc1)c1cc(C(F)(F)F)cc(C(F)(F)F)c1,–,23.5 µM (active)
OC[C@H]1O[C@@H](O[C@H]2[C@@H](O)[C@@](O)(CO)O[C@@H]2CO)[C@H](O)[C@@H](O)[C@@H]1O,96.6%,–
C[C@@]1(C(=O)Nc2ccc(F)nc2)CCCN1c1nc(Nc2cc(C3CC3)[nH]n2)c2cccn2n1,–,1.48 µM (active)
C[C@]12C=CC(=O)C=C1CC[C@@H]1[C@@H]2[C@@H](O)C[C@@]2(C)[C@@H]1CC[C@]2(O)C(=O)CO,–,1.48 µM (active)
COC1CCC(C(=O)c2ccc3nc4c(cc3c2)CCCO4)CC1 (stereo not given),–,26.4 µM (active)
CCC(=C(c1ccc(O)cc1)c1ccc(OCCNC)cc1)c1ccccc1,–,20.9 µM (active)
